Data on 40 molecules can be found in PubChem BioAssay (NCI).

The structures appear in SMILES notation. This is part of a sample that, as a whole, favours compounds with a hit. Of some 79,000 tested, about 15% had one in any assay. Activity calls are given as the source filed them. No stated cut-off is given here; in the data, active means growth inhibition above about 70%; inactive means the rest.

The assay is described as follows: NCI Yeast Anticancer Drug Screen. Data for the mlh1 rad18 strain (AID 175). To be noted: S. cerevisiae mlh1 rad18 strain growth inhibition; at 50.0 µM; active compounds read high. As for the experimental part:
Growth inhibition of yeast strains with defined genetic alterations is measured as a screen for potential anti-cancer activity. Selected strains with alterations in DNA damage repair or cell cycle control were exposed to compounds and growth inhibition was measured relative to vehicle treated controls. The strain used in this assay is mlh1 rad18
With `O=C1c2cccc3c(Br)ccc(c23)C(=O)N1CCCN1CCOCC1`, the growth inhibition was 60.2% (inactive).

On to `O=[N+]([O-])c1ccc(Cl)cc1N/N=C/c1cccs1`, for which the growth inhibition was -31.8% (inactive).

With `N#C/C(N)=C(\C#N)N=CN`, the growth inhibition is -27.9% (inactive).

As for `O=C(O)c1ccc([N+](=O)[O-])cc1N(c1ccccc1)c1ccccc1`, the growth inhibition is 54% (inactive).

On to `CC1CCC(O)C(C(O)CC2CC(=O)NC(=O)C2)C1` (stereo not given), for which the growth inhibition is 3.45% (inactive).

Turning to `CCC1(CCCCCBr)OCCO1`, the growth inhibition is 7.9% (inactive).

As to `CCc1n[nH]c(=O)n1NC(=O)/C=C\C(=O)O`, the growth inhibition was -25.5% (inactive).

`O=C(O)/C=C/c1ccc(Oc2ccccc2C(=O)O)o1`: the growth inhibition was -2.25% (inactive).

Consider `N#CC1OC1c1ccccn1` (stereo not given), for which the growth inhibition was -21.6% (inactive).

On to `CCC(=O)N1CCN(C(=O)CC)c2ccccc21`, for which the growth inhibition was 6.65% (inactive).

In the case of `O=[N+]([O-])c1ccc(S(=O)c2ccc([N+](=O)[O-])cc2)cc1`, the growth inhibition is -4.75% (inactive).

Consider `CC1OC(c2ccc3c(c2O)C(=O)C2=C(C3=O)C3(O)C(=O)CC(C)(O)CC3(O)C=C2)CC(O)C1O` (stereo not given), for which the growth inhibition was -5.5% (inactive).

With `COC(=O)N/N=C/c1ccccc1Cl`, the growth inhibition is -12.2% (inactive).

Consider `O=C1/C=C2/C=CC=CN2C(=O)/C=C2/C=CC=CN12`, for which the growth inhibition was -11.9% (inactive).

On to `COc1nc(N)c([N+](=O)[O-])c(OC)n1`, for which the growth inhibition is -19.4% (inactive).

`CCOC(=O)CCC(NC(=O)c1ccc(Nc2nc3cc(C(F)(F)F)ccc3nc2-c2ccccc2)cc1)C(=O)OCC` (stereo not given): the growth inhibition was -37.1% (inactive).

For the molecule `FC(F)(F)c1cccc(CSCc2c(CSCc3cccc(C(F)(F)F)c3)c(CSCc3cccc(C(F)(F)F)c3)c(CSCc3cccc(C(F)(F)F)c3)c(CSCc3cccc(C(F)(F)F)c3)c2CSCc2cccc(C(F)(F)F)c2)c1`, the growth inhibition is 7.45% (inactive).

For the molecule `CCOC(=O)C[C@](C)(O)C1CCCN1` (stereo not given in full), the growth inhibition is 8.75% (inactive).

In the case of `COc1ccc(OCCO)cc1`, the growth inhibition was -0.15% (inactive).

In the case of `CN(C)[C@@H]1C(=O)C(C(=O)NCNc2cccc(C(=O)O)c2C(=O)O)=C(O)[C@@]2(O)C(=O)C3=C(O)c4c(O)cccc4[C@@](C)(O)[C@H]3C[C@@H]12`, the growth inhibition was 31.4% (inactive).

Regarding `CC1CCCCN1P(N1CCCCC1C)N1CCCCC1C` (stereo not given), the growth inhibition was 33.5% (inactive).

Regarding `C=CC1CC[N-]CC1.[Cl][Cu][Cl]`, the growth inhibition was 6.35% (inactive).

Consider `CC1(C)OB(O)OC1(C)C`, for which the growth inhibition is -9.7% (inactive).

As for `Cc1cc2c(cc1C)NS(=O)(=O)N2`, the growth inhibition is 7.35% (inactive).

Regarding `CC(C)NC(=O)CCSCCC(=O)NC(C)C`, the growth inhibition is 10.1% (inactive).

In the case of `O=Cc1ccnc2c(Cl)cccc12`, the growth inhibition is 18% (inactive).

`CCC1(c2ccccc2)Nc2ccccc2C1=Nc1ccccc1` (stereo not given): the growth inhibition was 27.4% (inactive).

With `CCCCCC(=O)Cc1cc(OC)cc2c1C(=O)Oc1cc(O)c(C(=O)O)c(CC(=O)CCCCC)c1O2`, the growth inhibition was 78.1% (active).

Take `C=Cc1ccc(OC2OC(CO)C(OC3OC(CO)C(O)C(O)C3O)C(O)C2O)cc1` (stereo not given): the growth inhibition was -2.8% (inactive).

With `CC(=O)OC1COC(n2c(O)c(N=NC(N)=S)c3cc(Br)ccc32)C(OC(C)=O)C1OC(C)=O` (stereo not given), the growth inhibition was 31.1% (inactive).

With `COc1cc(CN2CCCCC2)cc2cc(C(=O)O)c(=O)oc12`, the growth inhibition was -11.9% (inactive).

For the molecule `CC(C)=CCC[C@@H](C)C1[C@@H](OC2OC(CO)C(O)C(O)C2O)CC2(C)[C@@H]3CC(=O)C4C(C)(C)[C@@H](OC5OC(CO)C(O)C(O)C5O)CC[C@@]45C[C@@]35CC[C@]12C` (stereo not given in full), the growth inhibition was -25.4% (inactive).

As for `CCNC(CC(N)=O)C(=O)O` (stereo not given), the growth inhibition is -11.6% (inactive).

For `OCc1ccccc1CO`, the growth inhibition is 3.15% (inactive).

With `CCCCCC/C(CC(=O)CCC(=O)NCCc1ccccc1)=N\NC(=O)c1ccc2ccccc2c1O`, the growth inhibition is 45.5% (inactive).

On to `O=C(N/N=C/c1ccc(Cl)cc1)c1cc(-c2ccccc2)nc2ccccc12`, for which the growth inhibition is -5.7% (inactive).

For `CC(=O)[O-].O=S(=O)(Nc1ncccn1)c1ccc(N=Cc2ccccc2O)cc1.O=S(=O)(Nc1ncccn1)c1ccc(N=Cc2ccccc2O)cc1.[Cu+2]`, the growth inhibition is -1.35% (inactive).

In the case of `COC(=O)N1C(c2ccccc2)(c2ccccc2)CS1(=O)=O`, the growth inhibition was 5.25% (inactive).

Turning to `COC(=O)C(CC(=O)[C@H]1CC[C@H]2[C@@H]3CC=C4C[C@@H](OC(C)=O)CC[C@]4(C)[C@H]3CC[C@]12C)OC(C)=O` (stereo not given in full), the growth inhibition is 8.7% (inactive).

With `CN(C)c1ccc(/C=C2/CC(=O)N(c3ccccc3)C2=O)cc1`, the growth inhibition was 15.6% (inactive).
